# PubChem BioAssay AID651719 (The Scripps Research Institute Molecular Screening Center, 2012)
# Among all 360,000 compounds or so, about 1,600 (0.44%) were called active. This is one part of a sample in which actives are shown more often than they occur. Values without a mark were called inactive.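 Rule for the calls: active = inhibition above the screen-wide average plus 3 SD (cut at about 13% in these data); inactive = the rest.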
# Molecular target: Galanin receptor type 3 (Homo sapiens) (UniProt O60755)
# Assay: GalR3 antagonists in HEK293 cells, primary screen, cell-based, fluorescence readout (AID 651719);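 note: forskolin and galanin both at EC90 stimulate the cells; cAMP rise reported by CNG channel membrane potential dye signal; 0% = forskolin plus galanin with DMSO and 100% = forskolin alone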
# Details: HEK293 GalR3-CNG cAMP membrane potential fluorescence; at 3 µM; active compounds read high; galR3 body fused to GalR1 C-terminus
# Chain of Galanin receptor type 3 (Homo sapiens) (O60755 1-299 limits assumed): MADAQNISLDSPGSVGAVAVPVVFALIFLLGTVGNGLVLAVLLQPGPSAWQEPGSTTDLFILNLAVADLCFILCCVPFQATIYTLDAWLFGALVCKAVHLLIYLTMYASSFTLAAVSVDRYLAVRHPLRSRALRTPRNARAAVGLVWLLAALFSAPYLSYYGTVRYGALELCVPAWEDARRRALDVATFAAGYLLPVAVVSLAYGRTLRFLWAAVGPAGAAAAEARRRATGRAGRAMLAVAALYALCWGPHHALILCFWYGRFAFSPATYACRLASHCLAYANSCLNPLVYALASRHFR
row,SMILES,inhibition
1,CCn1c(-c2cc(OC)ccc2OC)csc1=Nc1c(C)n(C)n(-c2ccccc2)c1=O,12.9% (active)
2,CC(C)CNc1cccc2c1S(=O)(=O)N[C@H](CC(C)C)CO2,-4.83%
3,CN1C(=O)C(Br)(Br)CC1c1cccnc1 (stereo not drawn),-8.3%
4,C[C@H](CO)N1C[C@H](C)[C@@H](CN(C)C(=O)Nc2ccccc2F)OCc2cn(nn2)CCCC1=O,-5.31%
5,COC(=O)[C@]12C[C@H](CC(=O)N3CCN(C(=O)C4CC4)CC3)C(=O)N(Cc3ccc4c(c3)OCO4)C1=C[C@H](C(C)(C)C)O[C@@H]2C,-5.6%
6,CC1CCN(C(=O)c2ncn3c2C(=O)N[C@@H](C)C3)CC1,-3.89%
7,Cc1occc(=O)c1OCc1ccc(F)cc1,5.85%
8,Nc1ncnc2c1ncn2[C@@H]1O[C@H](C(=O)N[C@@H](CCc2ccccc2)C(=O)N2CCCN(Cc3cccs3)CC2)[C@@H](O)[C@H]1O,-6.23%
9,O=C(O)Cn1cnc2c(NCc3ccccc3)ncnc21,-5.71%
10,Cc1cc(N2CCN(C(=O)OC(C)(C)C)C[C@H]2C)ccc1N1CCN(Cc2ccccc2)[C@H](C)C1,-6.01%
11,CCCCOCC1CN(CCCC)S(=O)(=O)c2c(Oc3ccc(F)cc3)cccc2O1 (stereo not drawn),2.7%
12,O=C(CC(O)(C(F)(F)F)C(F)(F)F)Nc1ccc(Cl)c(Cl)c1,58.6% (active)
13,CC(=O)c1ccc(S(=O)(=O)NCC2CCN(C(=O)C(=O)c3cccs3)CC2)cc1,-4.03%
14,CC(C)OC(=O)CC(=O)CC(O)c1cccc([N+](=O)[O-])c1 (stereo not drawn),-6.46%
15,CC(=O)N1CCCc2cc(S(=O)(=O)N3CCCC(C(=O)N4CCN(c5cccc(Cl)c5)CC4)C3)ccc21 (stereo not drawn),77.3% (active)
16,CC(C)(C)C(c1nc2ccccc2[nH]1)n1c(Cc2csc3ccccc23)nc2ccccc21 (stereo not drawn),-6.57%
17,COc1ccc(C(=O)NC2CCCc3c2cnn3-c2cccc(C)c2C)c(OC)n1 (stereo not drawn),4.34%
18,O=C(Nc1ccccc1Cl)/C(Cl)=C(\Cl)S(=O)c1ccccc1 (stereo not drawn),16.2% (active)
19,C#CCN([C@@H](C)C(=O)OCC)S(=O)(=O)c1ccc(Br)cc1F,-6.91%
20,COc1ccccc1C(=O)N1O[C@]23C=C[C@]14C[C@@H](O)CC[C@]4(C)C2CC[C@]1(C)[C@@H]([C@H](C)/C=C/[C@H](C)C(C)C)CC[C@H]13 (stereo partly drawn),-7.73%
21,O=C(NCc1ccccc1)[C@@H]1CCCN1C(=O)[C@H]1CCCN1C(=O)c1cccc(Cl)c1,-6.19%
22,COC(=O)[C@]12C[C@H](CC(=O)NCc3cccc(C(F)(F)F)c3)C(=O)N(Cc3ccc4c(c3)OCO4)C1=C[C@H](COCc1ccccc1)O[C@@H]2C,-4.92%
23,COc1ccc(OC)c(C(=O)NC2CCCc3c2cnn3-c2cc(C)cc(C)c2)c1 (stereo not drawn),-8.72%
24,CC(=O)N1c2ccc(S(=O)(=O)N3CCC(C(=O)N4CCN(c5ccccc5)CC4)CC3)cc2CC1C (stereo not drawn),0.42%
25,CSc1nc2c(c(=O)[nH]1)C(c1cccc(Cl)c1Cl)CC(=O)N2 (stereo not drawn),12.2%
26,O=C(NCc1ccccc1)[C@@H]1CCCN1C(=O)[C@@H](NS(=O)(=O)c1ccc(F)cc1F)C1CCCCC1,-7.14%
27,CCNC(=S)Nc1ccc(OC(F)(F)F)cc1,13.5% (active)

row,SMILES,inhibition
1,CCN(CC(=O)NCc1ccc(Cl)cc1)C(=O)CSc1ccccc1,46.6% (active)
2,CCCOc1ccc(Cn2c(O)cc(=O)[nH]c2=O)cc1,4.51%
3,CN1CCCCC(NC(=O)C(C)(C)C)C1=O (stereo not drawn),-7.34%
4,CSc1nc(N)c(C#N)c(-c2ccccc2Cl)c1C#N,13.6% (active)
5,CC(CCc1ccccc1)NCC(O)c1cccc([N+](=O)[O-])c1 (stereo not drawn),26.9% (active)
6,CNC(=O)NC(=O)CSc1nnc(-c2ccc(F)cc2)n1CC1CCCO1 (stereo not drawn),29.6% (active)
7,COC(=O)N1Cc2ccnnc2CC1c1ccccc1Br (stereo not drawn),1.18%
8,CC(C)[C@@H](C(=O)OCC(=O)c1ccc2c(c1)NC(=O)CO2)N1C(=O)c2ccccc2C1=O,42.5% (active)
9,CCOC(=O)N1CCN(C(=O)C[C@H]2C[C@@]3(C(=O)OC)C(=C[C@H](C4CCCC4)O[C@@H]3C)N(Cc3ccccc3)C2=O)CC1,-2.22%
10,Cc1noc(C)c1NC(=O)Nc1ccc2c(c1)C(=O)N([C@H](C)CO)C[C@H](C)[C@H](CN(C)Cc1ccncc1)OCCCC[C@@H](C)O2,-3.2%
11,COc1ccc(-c2ccc3c(n2)CCCN3S(=O)(=O)c2ccc(C)cc2)cc1,-6.68%
12,Cc1nnc(SCC(=O)NNC(=O)c2ccc(Cl)cc2)n1CC1CCCO1 (stereo not drawn),-3.6%
13,C[C@@H]1CN([C@H](C)CO)C(=O)CCCn2cc(nn2)CO[C@H]1CN(C)C(=O)Nc1ccc(N2CCCCC2)cc1,-3.62%
14,COc1ccccc1Cc1c(-c2ccc(F)cc2)nc2ccc(C)cn12,-8.12%
15,COc1ccc(NC(=O)c2ccco2)cc1NC(=O)c1ccc(C#N)cc1F,-2.95%
16,CCOC(=O)C1=C(C(=O)OCC)C2N(Cc3ccc(C#N)cc3)c3ccccc3[C@@]23C[C@@H](C(=O)OC)N(S(=O)(=O)c2ccc(F)cc2)C3=N1 (stereo partly drawn),-4.3%
17,N#Cc1cccc(C(=O)NCC2CCN(C(=O)C(=O)c3cc4ccccc4o3)CC2)c1,-3.55%
18,CCCOc1ccc(Cc2c(Cl)nc(SC)nc2NC)cc1,63.8% (active)
19,CN(CCc1cn[nH]c1)C(=O)CC1C(=O)NCCN1Cc1cccc(Oc2ccccc2)c1 (stereo not drawn),-7.77%
20,COc1ccc(S(=O)(=O)Nc2ccc3c(c2)C(=O)N([C@H](C)CO)C[C@H](C)[C@@H](CN(C)C)OCCCC[C@H](C)O3)cc1,-6.44%
21,O=C1Nc2ccccc2C1=NN=Cc1ccco1,-6.76%
22,CCCOc1ccc(Cc2c(O)nc(SC)[nH]c2=O)cc1C,-4.3%
23,COc1cc(NC(=O)CSc2ccc(-c3cccnc3)nn2)cc(OC)c1,-2.54%
24,COc1ccc(C2C(C#N)=C(N)Oc3n[nH]c(C)c32)cc1CN1CCN(c2ccc(F)cc2)CC1 (stereo not drawn),-5.67%
25,CN(NC(=O)c1ccccc1F)c1nc(C(F)(F)F)nc2ccccc12,0.05%
26,C=CCN=C1NC(c2cccc(C(F)(F)F)c2)C(C(=O)OC)=C(C)N1C (stereo not drawn),-7.24%
